ChEMBL document CHEMBL1961873, “Compounds: GSK PKIS; Assays: Nanosyn kinase panel” (2012)

Tests used:
[1] = target: Mast/stem cell growth factor receptor Kit (Homo sapiens) (UniProt P10721); details: at 1 µM
[2] = system: Mast/stem cell growth factor receptor Kit (Homo sapiens), P10721 [D816V]; details: at 0.1 µM
[3] = system: Mast/stem cell growth factor receptor Kit (Homo sapiens), P10721 [D816V]; details: at 1 µM
[4] = system: Mast/stem cell growth factor receptor Kit (Homo sapiens), P10721 [T670I]; details: at 0.1 µM
[5] = system: Mast/stem cell growth factor receptor Kit (Homo sapiens), P10721 [T670I]; details: at 1 µM
[6] = system: Mast/stem cell growth factor receptor Kit (Homo sapiens), P10721 [V560G]; details: at 0.1 µM
[7] = system: Mast/stem cell growth factor receptor Kit (Homo sapiens), P10721 [V560G]; details: at 1 µM
[8] = target: Tyrosine-protein kinase Lck (Homo sapiens) (UniProt P06239); details: at 0.1 µM
[9] = target: Tyrosine-protein kinase Lck (Homo sapiens) (UniProt P06239); details: at 1 µM
[10] = target: Leukocyte tyrosine kinase receptor (Homo sapiens) (UniProt P29376); details: at 0.1 µM
Sequence of Leukocyte tyrosine kinase receptor (Homo sapiens) (P29376 whole entry): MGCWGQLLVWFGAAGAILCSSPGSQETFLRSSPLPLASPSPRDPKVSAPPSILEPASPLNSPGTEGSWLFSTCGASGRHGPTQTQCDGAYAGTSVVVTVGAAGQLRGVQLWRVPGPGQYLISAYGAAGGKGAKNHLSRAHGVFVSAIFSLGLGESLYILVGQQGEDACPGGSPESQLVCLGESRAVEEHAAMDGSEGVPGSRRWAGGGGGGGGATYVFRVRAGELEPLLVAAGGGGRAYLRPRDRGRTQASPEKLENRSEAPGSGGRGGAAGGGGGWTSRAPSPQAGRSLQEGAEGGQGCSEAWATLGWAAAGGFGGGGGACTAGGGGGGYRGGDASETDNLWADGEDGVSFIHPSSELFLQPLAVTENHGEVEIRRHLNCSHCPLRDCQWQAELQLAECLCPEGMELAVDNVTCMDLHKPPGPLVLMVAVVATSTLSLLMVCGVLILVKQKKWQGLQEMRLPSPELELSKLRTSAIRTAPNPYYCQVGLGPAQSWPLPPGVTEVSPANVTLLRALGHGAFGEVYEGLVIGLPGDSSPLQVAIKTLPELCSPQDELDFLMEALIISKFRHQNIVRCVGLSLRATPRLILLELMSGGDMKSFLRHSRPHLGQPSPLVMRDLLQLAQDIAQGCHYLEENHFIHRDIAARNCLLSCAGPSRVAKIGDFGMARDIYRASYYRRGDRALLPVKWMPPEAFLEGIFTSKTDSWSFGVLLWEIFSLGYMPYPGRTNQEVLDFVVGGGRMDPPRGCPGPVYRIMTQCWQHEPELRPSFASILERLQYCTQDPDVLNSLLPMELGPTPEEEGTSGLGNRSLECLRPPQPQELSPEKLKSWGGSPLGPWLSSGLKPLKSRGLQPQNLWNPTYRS

Sequence of Tyrosine-protein kinase Lck (Homo sapiens) (P06239 2-509 limits assumed): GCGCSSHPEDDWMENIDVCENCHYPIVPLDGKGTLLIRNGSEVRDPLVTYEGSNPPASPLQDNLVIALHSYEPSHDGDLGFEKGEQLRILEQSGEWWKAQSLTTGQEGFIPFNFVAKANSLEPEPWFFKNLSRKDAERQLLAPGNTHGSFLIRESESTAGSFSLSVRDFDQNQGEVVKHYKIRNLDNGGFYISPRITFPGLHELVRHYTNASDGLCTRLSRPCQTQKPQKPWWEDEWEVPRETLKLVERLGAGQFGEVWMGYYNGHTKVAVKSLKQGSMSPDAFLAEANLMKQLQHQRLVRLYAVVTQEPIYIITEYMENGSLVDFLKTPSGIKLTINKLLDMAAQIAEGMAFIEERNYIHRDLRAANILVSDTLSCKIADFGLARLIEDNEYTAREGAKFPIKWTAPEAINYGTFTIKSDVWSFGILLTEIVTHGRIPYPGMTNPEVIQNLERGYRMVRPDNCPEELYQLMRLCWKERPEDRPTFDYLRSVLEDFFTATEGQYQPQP
Sequence of Mast/stem cell growth factor receptor Kit (Homo sapiens) (P10721 whole entry): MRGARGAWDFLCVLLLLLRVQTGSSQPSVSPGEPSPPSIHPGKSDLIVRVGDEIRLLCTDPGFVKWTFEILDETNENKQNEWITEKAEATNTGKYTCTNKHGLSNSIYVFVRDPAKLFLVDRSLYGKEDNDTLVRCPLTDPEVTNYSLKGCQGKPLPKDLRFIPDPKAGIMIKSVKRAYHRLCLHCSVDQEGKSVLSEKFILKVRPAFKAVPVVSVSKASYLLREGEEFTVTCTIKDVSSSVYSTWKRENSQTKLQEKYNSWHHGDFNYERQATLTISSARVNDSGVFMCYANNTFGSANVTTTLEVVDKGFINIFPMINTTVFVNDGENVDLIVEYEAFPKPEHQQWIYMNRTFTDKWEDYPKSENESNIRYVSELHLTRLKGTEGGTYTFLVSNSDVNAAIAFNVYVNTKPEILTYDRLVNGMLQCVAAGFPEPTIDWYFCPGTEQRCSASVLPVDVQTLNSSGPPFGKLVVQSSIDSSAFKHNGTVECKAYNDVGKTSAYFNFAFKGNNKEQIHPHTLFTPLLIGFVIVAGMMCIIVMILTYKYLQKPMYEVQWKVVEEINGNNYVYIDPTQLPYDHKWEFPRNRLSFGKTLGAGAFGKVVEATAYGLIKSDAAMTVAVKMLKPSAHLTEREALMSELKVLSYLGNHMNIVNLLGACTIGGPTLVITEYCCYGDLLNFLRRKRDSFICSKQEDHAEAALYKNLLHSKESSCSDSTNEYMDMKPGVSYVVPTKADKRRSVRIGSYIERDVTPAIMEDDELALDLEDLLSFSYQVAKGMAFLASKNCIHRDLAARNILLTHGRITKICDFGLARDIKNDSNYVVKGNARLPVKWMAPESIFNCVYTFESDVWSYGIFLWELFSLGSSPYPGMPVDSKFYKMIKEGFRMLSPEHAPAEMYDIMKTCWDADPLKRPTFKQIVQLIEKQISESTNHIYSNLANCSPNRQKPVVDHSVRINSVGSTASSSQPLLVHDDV
Sequence of Mast/stem cell growth factor receptor Kit (Homo sapiens), P10721 [T670I] (P10721 whole entry T670I): as the sequence (P10721 whole entry) above, with T670I counted along it
Sequence of Mast/stem cell growth factor receptor Kit (Homo sapiens), P10721 [V560G] (P10721 whole entry V560G): as the sequence (P10721 whole entry) above, with V560G counted along it
Sequence of Mast/stem cell growth factor receptor Kit (Homo sapiens), P10721 [D816V] (P10721 whole entry D816V): as the sequence (P10721 whole entry) above, with D816V counted along it

| Compound | inhibition [1] | inhibition [2] | inhibition [3] | inhibition [4] | inhibition [5] | inhibition [6] | inhibition [7] | inhibition [8] | inhibition [9] | inhibition [10] |
| --- | --- | --- | --- | --- | --- | --- | --- | --- | --- | --- |
| COc1ccc(-c2ccc3c(NC(=O)C4CC4)n[nH]c3n2)cc1 | 6.98% | 3.21% | 2.92% | 0.56% | 3.21% | 4.61% | 2.87% | -0.02% | 3.64% | 1.94% |
| NS(=O)(=O)c1ccc(N/N=C2\C(=O)Nc3ccc(C(=O)NCCCn4ccnc4)cc32)cc1 | 9.5% | 6.28% | 9.36% | 3.5% | 5.57% | -1.18% | 1.2% | 1.53% | 7.02% | 5.17% |
| COc1cc(Nc2ncc3c(C)nc(-c4cccc(C(F)(F)F)c4)n3n2)cc(OC)c1OC | 44.8% | 4.72% | 5.97% | 1.57% | 7.22% | -0.27% | 7.67% | 3.24% | 20.1% | 4.18% |
| C/C(Nc1ccc(S(N)(=O)=O)cc1)=C1/C(=O)Nc2ccccc21 | 90.9% | -0.26% | -1.16% | 21% | 82.5% | 3.94% | 22.4% | -1.24% | 4.22% | 1.12% |
| CN1CCN(CCCNc2nc3ccc(Oc4ccc(NC(=O)Nc5cc(C(F)(F)F)ccc5F)cc4)cc3[nH]2)CC1 | 91.9% | -2.19% | 0.02% | 11.5% | 70.1% | 31.6% | 76.6% | -1.91% | 7.95% | -0.24% |
| c1ccc(-c2n[nH]cc2-c2ccnc(-c3ccc(OCCN4CCOCC4)cc3)c2)nc1 | 2.31% | -0.77% | 8.41% | -3% | -2.32% | 7.8% | 10.4% | 1.7% | 9.5% | -0.05% |
| CNC(=O)c1cncc(/C=C/c2c(C)cccc2C)c1 | 51.7% | 1.76% | 0.69% | -0.72% | -0.77% | 3.1% | 17.2% | 3.11% | 30% | -1.27% |
| CCS(=O)(=O)c1ccc(OC)c(Nc2ncc(-c3cccc(-c4ccccc4F)c3)o2)c1 | 90.9% | -0.16% | 6.62% | 2.77% | 19.6% | 4.79% | 19.7% | 9.89% | 55.8% | 1.34% |
| CS(=O)(=O)CCNCc1cc(-c2cc3c(Nc4ccc(OCc5cccc(F)c5)c(Cl)c4)ncnc3s2)cs1 | 8.47% | 2.03% | 6.26% | 2.2% | 5.07% | -1.18% | 0.47% | 2.76% | 4.18% | 6.05% |
| COc1cc2ncn(-c3cc(OCc4ccccc4C(F)(F)F)c(C(C)=O)s3)c2cc1OC | 4.53% | 2.21% | 1.58% | 2.81% | 6.12% | -1.46% | 1.6% | 4.22% | 9.66% | 2.03% |
| COc1ccc2cc(-c3c(-c4ccncc4)nc(-c4ccc(S(C)(=O)=O)cc4C)n3C)ccc2c1 | 4.85% | 1.65% | 4.38% | 2.6% | 4.5% | 1.82% | -0.08% | 1.82% | 8.97% | 3.22% |
| NS(=O)(=O)c1ccc(N/N=C2\C(=O)Nc3ccc(-c4cnco4)cc32)cc1 | 42.2% | 0.65% | 5.47% | 1.64% | 10.7% | 0.82% | 3.19% | -1.05% | 4.4% | 1.24% |
| O=C1NC(=O)C(c2cccc(Cl)c2)=C1Nc1ccc(Cl)c(C(=O)O)c1 | 5.28% | 1.8% | 5.8% | 2.83% | 4.22% | 1% | 6.94% | 1.82% | 0.84% | 2.51% |
| Clc1ccc(CNc2nccc(-c3cnn4ncccc34)n2)cc1 | 19.4% | 0.92% | 5.08% | 1.59% | 6.47% | 3.83% | 7.92% | 2.31% | 2.46% | 0.55% |
| CCc1nccc2c1nc(-c1nonc1N)n2CC | 0.89% | 0.61% | -2.34% | -0.13% | -2.18% | 3.98% | 0.88% | 0.67% | 6.3% | 6.17% |
| CCc1ccc(Oc2nccc(-c3c(-c4ccc(F)cc4)ncn3C3CCNCC3)n2)cc1 | 3.31% | 4.91% | 1.86% | 2.54% | 2.33% | -1.42% | -1.63% | 3.37% | 6.55% | 2.71% |
| COc1cccc(/C=N/Nc2ncnc3c2cnn3-c2cccc(OC)c2)c1 | 6.76% | 2.28% | 4.96% | 1.91% | 4.1% | 3.55% | 0.61% | 2.18% | 8.97% | 5% |

| Compound | inhibition [1] | inhibition [2] | inhibition [3] | inhibition [4] | inhibition [5] | inhibition [6] | inhibition [7] | inhibition [8] | inhibition [9] | inhibition [10] |
| --- | --- | --- | --- | --- | --- | --- | --- | --- | --- | --- |
| O=C(Nc1n[nH]c2cc(-c3cc(F)ccc3F)ccc12)C1CC1 | 7.05% | 1.5% | 3.88% | 2.63% | 3.43% | 1.22% | 1.15% | 1.37% | 6.57% | 6.64% |
| NS(=O)(=O)c1ccc(Nc2cc(-c3ccc(O)c(F)c3)n[nH]2)cc1 | 86.4% | -3.97% | -1.47% | -0.5% | 20.2% | 8.78% | 55.9% | -0.68% | 7.91% | -0.58% |
| O=C(Nc1n[nH]c2nc(-c3ccco3)ccc12)C1CC1 | 1.57% | -0.41% | 0.03% | 1.03% | 2.02% | 3.13% | 6.74% | 1.24% | 3.59% | 1.06% |
| COc1cccc(-n2cnc3c(N/N=C/c4ccncc4)ncnc32)c1 | 83.4% | 0.1% | 3.79% | -2.23% | 6.36% | 3.15% | 18.8% | 3.69% | 29.3% | -1.69% |
| COc1ccc(C2=C(N3CCc4ccccc43)C(=O)NC2=O)cc1 | 15.1% | 3.56% | 3.25% | 6.38% | 5.55% | 3.19% | 4.55% | 4.42% | 4.16% | 5.23% |
| CS(=O)(=O)CCNCc1ccc(-c2ccc3ncnc(Nc4ccc(OCc5ccccc5)c(Br)c4)c3c2)o1 | 3.91% | 4.87% | 2.18% | 2.66% | 1.79% | -3.28% | -1.19% | 0.4% | 4.79% | 2.96% |
| NC(=O)c1ccc(Oc2nccc(-c3c(-c4ccc(F)cc4)ncn3C3CCNCC3)n2)cc1 | 6.05% | 4.42% | 4.25% | 1.23% | 1.77% | -1.86% | 0.03% | 5.07% | 4.88% | 4.02% |
| Fc1ccc(-c2ncn(CCCN3CCOCC3)c2-c2ccncc2)cc1 | -0.81% | 0.65% | -1.66% | -0.29% | -2.16% | 2.57% | 0.03% | 0.17% | 3.45% | 0.08% |
| CN(C)CCOc1ccc(-c2cc(-c3ccc4c(c3)CCC4=NO)c(-c3ccncc3)o2)cc1 | 1.55% | -1.77% | -0.88% | 0.11% | 0.36% | 1.5% | 3.34% | 2.65% | 24.9% | -0.5% |
| COc1cc2ncn(-c3cc(OCCc4ccccc4)c(C(N)=O)s3)c2cc1OC | 5.42% | 5.33% | -0.63% | 0.21% | -1.17% | -2.95% | -0.35% | 2.24% | 5.88% | 1.89% |
| CN(C)CCCNc1nccc(-c2c(-c3ccc(F)cc3)nn3cc(C(F)(F)F)ccc23)n1 | 2.1% | 1.94% | -0.31% | 0.09% | 0.14% | 6.47% | 4.04% | -2.05% | 3.17% | 1.9% |
| COc1ccc2cc(-c3c(-c4ccncc4)nc(-c4ccc([S+](C)[O-])cc4C)n3C)ccc2c1 (stereo not given) | 4.45% | -3.23% | -3.08% | 0.48% | 0.67% | 4.53% | -0.3% | 0.43% | 8.73% | 0.03% |
| COc1cc(Nc2ncc(-c3ccccc3)o2)cc(OC)c1OC | 98.7% | 0.53% | 0.05% | 69.3% | 94.8% | 22.2% | 80.4% | 2.17% | 25% | 0.26% |
| NC(=O)Cc1ccccc1Oc1nccc(-c2c(-c3ccc(F)cc3)ncn2C2CCNCC2)n1 | 0.35% | 0.95% | -1.59% | -0.35% | -1.27% | 0.54% | -3.43% | 1.45% | 1.06% | 3.35% |
| Cc1ccc(C(=O)NC(C)C)cc1-c1ccc(C(=O)NCC2CC2)cc1 | -4.83% | 14.1% | -0.69% | -3.01% | -1.47% | 1.17% | 1.03% | -1.32% | 0.84% | -1.19% |
| Fc1ccc(-c2ncn(C3CCNCC3)c2-c2ccnc(Oc3ccc(F)c(F)c3)n2)cc1 | 5.24% | 5.58% | 2.5% | 1.57% | 1.83% | -1.36% | 0.87% | -1.59% | -1.94% | 2.84% |
| Cc1nnc(-c2ccc(C)c(-c3ccc(C(=O)NCc4ccc(Cl)cc4)cc3)c2)o1 | 3.81% | 4.88% | 1.51% | 2.49% | 7.38% | -1.65% | -1.05% | -2.94% | -1.25% | 1.83% |
